Source: PubChem BioAssay (Tox21)
Inconclusive results are not listed. Calls of active or inactive are those of the source. Unless noted, the call rests on the fitted dose curve; in most records, active means well fitted curve in the direction sought with a large enough effect in the repeat runs; inconclusive means weak or mixed curves; inactive means no such curve, though single readings can be large; an effect the other way counts as inactive or inconclusive.

Columns and labels:
[1] = qHTS assay for small molecules that induce genotoxicity in human embryonic kidney cells expressing luciferase-tagged ATAD5 (AID 651632); further: nearly all actives have a fitted effect of over 15% in size
Summary of the method: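 Quantitative HTS in HEK293T expressing luciferase-tagged ATAD5, whose levels rise upon DNA damage. Exposure ran 16 hr at 37C and 5% CO2, with luminescence read 30 min after Amplite addition at room temperature.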

[2] = qHTS assay for small molecule agonists of the p53 signaling pathway - cell viability (AID 651633; calls by dose curve;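 further: p53RE-bla HCT reporter cells with a stable beta-lactamase p53 reporter; series mostly up to about 83 µM; nearly all actives have a fitted effect of over 30% in size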)
Summary of the method: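 p53RE-bla cells, seeded at 4,000 per well and rested 5 h at 37 C/5% CO2, received compounds in DMSO for 16 h at 37 C. CellTiter-Glo was then added, and luminescence was read after 30 min at room temperature to gauge cytotoxicity.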

[3] = qHTS assay for small molecules that induce genotoxicity in human embryonic kidney cells expressing luciferase-tagged ATAD5 - cell viability (AID 651634; calls by dose curve; further: nearly all actives have a fitted effect of over 25% in size)
Summary of the method: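 After 15.5 hr incubation with compound at 37C, 5% CO2, HEK293T ATAD5-luciferase cells received CellTiter-Fluor reagent; fluorescence intensity was quantified following 30 min at 37C.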

[4] = qHTS assay for small molecule disruptors of the mitochondrial membrane potential - cell viability (AID 720634; calls by dose curve;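 further: human HepG2 liver cancer cells; series mostly up to about 83 µM; nearly all actives have a fitted effect of over 20% in size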)
Summary of the method: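 ATP-based luminescent viability readout (CellTiter-Glo, 30 min, room temperature) in HepG2 cells multiplexed with the m-MPI membrane potential dye; compound exposure lasted 1 hr at 37 C.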

[5] = qHTS assay for small molecule disruptors of the mitochondrial membrane potential (AID 720635); further: potency means the concentration at half of the fitted maximal effect
Summary of the method: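 HepG2 cells (2,000/well) attached overnight at 37C, then took compound for 1 hr at 37C, 5% CO2. Mito-MPS dye was added for 30 min; fluorescence was read at 490/535 nm (monomers) and 540/590 nm (aggregates).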

[6] = qHTS assay to test for compound auto fluorescence at 590 nm (red) in HepG2 cells (AID 720674)
Summary of the method: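 Rose Bengal sodium served as the red fluorophore standard. HepG2 monolayers (overnight attachment, MEM with 10% FBS) were exposed to test compounds for 1 hr at 37 C and read at Ex 540/Em 590 nm.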

[7] = qHTS assay to test for compound auto fluorescence at 535 nm (green) in HepG2 cells (AID 720675)
[8] = qHTS assay to test for compound auto fluorescence at 460 nm (blue) in HEK293 cells (AID 720678)
Summary of the method: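 Intrinsic compound fluorescence is recorded in live HEK293 cultures after overnight incubation at 37C, 5% CO2, using excitation 405 nm and emission 460 nm. Values are referenced to triamterene.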

[9] = qHTS assay to test for compound auto fluorescence at 535 nm (green) in HEK293 cells (AID 720680)
[10] = qHTS assay to test for compound auto fluorescence at 460 nm (blue) in HEK293 cell free culture (AID 720681)
Summary of the method: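 Test compounds were pinned into cell-free culture medium (DMEM with 10% FBS) and fluorescence was read directly at Ex/Em 405/460 nm. Signals were expressed as fluorescence equivalents of triamterene, with DMSO vehicle as control.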

[11] = qHTS assay to test for compound auto fluorescence at 535 nm (green) in HEK293 cell free culture (AID 720682)
Summary of the method: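 Measurement is a direct plate read of green fluorescence (485 nm in, 535 nm out) after compound addition to serum-supplemented DMEM lacking cells, with fluorescein used to express intensities.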

[12] = qHTS assay to test for compound auto fluorescence at 590 nm (red) in HEK293 cell free culture (AID 720683)
Summary of the method: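 Tox21 10K library compounds were pinned into cell-free DMEM with 10% FBS and fluorescence was read at excitation 540 nm. Activity is expressed as Rose Bengal sodium equivalency.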

[13] = qHTS assay to test for compound auto fluorescence at 590 nm (red) in HepG2 cell free culture (AID 720684)
Summary of the method: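 Ex 540 / Em 590 nm read of compound in cell-free MEM (10% FBS). Rose Bengal sodium reference.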

[14] = qHTS assay to test for compound auto fluorescence at 460 nm (blue) in HepG2 cell free culture (AID 720685)
Summary of the method: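 Cell-free plates of MEM plus 10% FBS received 23 nL compound or DMSO vehicle; blue-channel (405/460 nm) intensity scored against triamterene as reference fluorophore.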

[15] = qHTS assay to test for compound auto fluorescence at 535 nm (green) in HepG2 cell free culture (AID 720686)
[16] = qHTS assay to test for compound auto fluorescence at 460 nm (blue) in HepG2 cells (AID 720687)
Summary of the method: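 Cells (2,000/well in MEM with 10% FBS) attached overnight at 37 C, then were exposed to compound or DMSO for 1 hr at 37 C, 5% CO2. Fluorescence read at Ex/Em 405/460 nm, expressed as triamterene-equivalent signal.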

[17] = target: Glucocorticoid receptor (Homo sapiens) (UniProt P04150); assay: qHTS assay to identify small molecule agonists of the glucocorticoid receptor (GR) signaling pathway (AID 720691; active means well fitted activation curve with a large enough effect in the signal ratio in the repeat runs, not every such curve was filed as active; the % refers to the signal ratio)
Glucocorticoid receptor (Homo sapiens), sequence (P04150 whole entry, looked up): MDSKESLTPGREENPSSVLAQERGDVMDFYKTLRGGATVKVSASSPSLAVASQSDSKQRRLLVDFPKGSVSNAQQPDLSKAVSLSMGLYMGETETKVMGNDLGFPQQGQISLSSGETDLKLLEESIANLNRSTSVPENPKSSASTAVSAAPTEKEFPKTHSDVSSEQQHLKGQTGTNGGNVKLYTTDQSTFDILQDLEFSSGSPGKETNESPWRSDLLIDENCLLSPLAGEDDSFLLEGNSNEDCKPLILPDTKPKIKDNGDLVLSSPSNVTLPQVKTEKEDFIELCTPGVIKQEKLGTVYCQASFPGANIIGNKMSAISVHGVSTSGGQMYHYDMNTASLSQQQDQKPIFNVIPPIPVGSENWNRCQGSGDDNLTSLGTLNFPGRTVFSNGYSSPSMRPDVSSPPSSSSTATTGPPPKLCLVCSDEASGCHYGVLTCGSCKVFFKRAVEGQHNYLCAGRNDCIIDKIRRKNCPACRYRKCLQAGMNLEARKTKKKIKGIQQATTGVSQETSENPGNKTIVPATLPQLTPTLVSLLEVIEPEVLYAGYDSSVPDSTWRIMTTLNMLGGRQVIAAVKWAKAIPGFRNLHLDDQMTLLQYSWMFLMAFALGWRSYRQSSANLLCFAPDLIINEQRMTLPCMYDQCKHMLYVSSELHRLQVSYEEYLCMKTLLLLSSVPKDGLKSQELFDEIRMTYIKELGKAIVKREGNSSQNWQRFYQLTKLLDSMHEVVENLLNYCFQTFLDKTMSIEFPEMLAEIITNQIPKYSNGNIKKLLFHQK
Summary of the method: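 Cells: GR-bla HeLa, endogenous GR with stably integrated GRE-beta-lactamase reporter. Treatment 18 h, 37 C, compounds delivered in DMSO. Detection via LiveBLAzer B/G FRET substrate, 2 h RT, fluorescence intensity.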

[18] = target: Glucocorticoid receptor (Homo sapiens) (UniProt P04150); assay: qHTS assay to identify small molecule antagonists of the glucocorticoid receptor (GR) signaling pathway (AID 720692; active means well fitted inhibition curve with a large enough effect in the signal ratio in the repeat runs, not every such curve was filed as active; the % refers to the signal ratio)
Summary of the method: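 Quantitative HTS in antagonist format: HeLa cells expressing endogenous GR and a stably integrated GRE-bla reporter, stimulated with 5 nM dexamethasone (final) alongside test compounds for 18 h.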

[19] = qHTS assay to test for compound auto fluorescence at 590 nm (red) in HEK293 cells (AID 720679)
Summary of the method: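 Red autofluorescence, HEK293 cells: 2,000 cells/well; attach 4-5 hr 37C; add 23 nL cpd or DMSO; incubate o/n 37C 5% CO2; read Ex540/Em590; Rose Bengal sodium reference.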

[20] = qHTS assay for small molecule agonists of the p53 signaling pathway (AID 651631; calls by dose curve; further: nearly all actives have a fitted effect of over 15% in size)
Summary of the method: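 Quantitative high-throughput format: 4,000 p53RE-bla HCT-116 cells/well, 5 h pre-incubation, 16 h compound exposure at 37 °C, 2 h room-temperature substrate step, fluorescence intensity measured.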

Measured: Potency

CC(=O)SCC(CC(=O)c1ccc(C)cc1)C(=O)O (stereo unspecified)
not listed: [19] | [20]
inactive: all other assays above

CC(=O)c1ccc2ccc3ccccc3c2c1
active: [5] 30.5 µM
not listed: [6] | [17] | [18] | [20]
inactive: all other assays above

CC1(C)CC(N)CC(C)(C)N1
not listed: [1] | [5] | [6] | [17] | [18] | [19]
inactive: all other assays above

O=Cc1ccccc1S(=O)(=O)O
not listed: [20]
inactive: all other assays above

CCCCCC(CC)OC(=O)CCCOc1ccc(Cl)cc1Cl (stereo unspecified)
not listed: [20]
inactive: all other assays above

CN1C(CCl)Nc2cc(Cl)c(S(N)(=O)=O)cc2S1(=O)=O (stereo unspecified)
not listed: [1] | [5] | [19]
inactive: all other assays above

CC(=O)Nc1ccc(OCCOCCOc2ccc(NC(C)=O)cc2)cc1
not listed: [18] | [20]
inactive: all other assays above
